# Source: the supplement of paper PMC10849652
# Of roughly 7,900 targets only a part is listed; those with a hit were picked by preference. About 0.6% of all pairs of compound and target were hits. Unmarked numbers belong to inactive results.
# How the values were obtained:
# Assay in all cases: log2 fold change, soluble protein after heating vs DMSO (PISA); higher = thermal stabilisation; K562 cells, 10 uM, 30 min; active = over 0.2 and 3.5 SD of the protein, either way, in both replicates (recomputed)
# erlotinib = compound: C#Cc1cccc(Nc2ncnc3cc(OCCOC)c(OCCOC)cc23)c1 [erlotinib]
# In short: (§1)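 Quantification of soluble protein used TMTpro 16plex LC-MS/MS, with channel sums equalised. Samples were the supernatant after 21,000xg for 90 min of pooled aliquots from K562 cells (2×10^6 cells/mL) treated with 10 μM compound for 30 min, heated for 3 min over 48°C-58°C, and extracted in PBS with 0.5% NP-40 at 4°C. Values, from duplicates, describe thermal stability against control samples on a log2 fold-change scale.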
# [1] = compound: C/C(=N\NC(=O)C1=CC(=CC=C1)S(=O)(=O)N2CCOCC2)/C3=C(C=CC(=C3)Cl)O
# In short: as §1
# [2] = compound: C1=CC(=C(C=C1Cl)C2=NC3=NC=CN=C3C(=N2)NC4=CC=NC=C4)F
# In short: as §1
# [3] = compound: C1=CC(=CC=C1C2=NC3=C(N2)C=C(C=C3)C(=O)N)OC4=CC=C(C=C4)Cl
# In short: as §1
# [4] = compound: C1=CC2=C(C=CC(=C2)/C=C\3/C(=O)NC(=NCC4=CC=CS4)S3)N=C1
# In short: as §1
# [5] = compound: C1=CC2=NC=CN=C2C=C1/C=C/3\C(=O)NC(=O)S3
# In short: as §1
# [6] = compound: C1=CC=C(C=C1)C2=NC(=C(N2)C3=CC=NC=C3)C4=CC(=C(C=C4)Cl)O
# In short: as §1
# [7] = compound: C1=CC=C2C(=C1)C3=NNC4=CC=CC(=C43)C2=O
# In short: as §1
# [8] = compound: C1CCN(C1)C(=O)NC2=CC=CC(=C2)NC3=NC=C(C(=N3)NCCC4=CN=CN4)Br
# In short: as §1
# [9] = compound: C1CN(CCC1(CC2=CC=C(C=C2)Cl)N)C3=NC=NC4=C3C=CN4
# In short: as §1
# IRAK-1-4 Inhibitor I = compound: C1COCCN1CCN2C3=CC=CC=C3N=C2NC(=O)C4=CC(=CC=C4)[N+](=O)[O-] [IRAK-1-4 Inhibitor I]
# In short: as §1
# ibrutinib = compound: C=CC(=O)N1CCC[C@@H](n2nc(-c3ccc(Oc4ccccc4)cc3)c3c(N)ncnc32)C1 [ibrutinib]
# In short: as §1
# [10] = compound: CC(=O)c1cnc2ccc(-c3cc(Cl)c(O)c(Cl)c3)nc2c1N[C@H]1CC[C@H](CN(C)C)CC1
# In short: as §1
# ralimetinib = compound: CC(C)(C)Cn1c(N)nc2ccc(-c3[nH]c(C(C)(C)C)nc3-c3ccc(F)cc3)nc21 [ralimetinib]
# In short: as §1
# [11] = compound: CC(C)(O)CC(=O)NCCn1ccc2ncnc(Nc3ccc(Oc4cccc(C(F)(F)F)c4)c(Cl)c3)c21
# In short: as §1
# [12] = compound: CC(C)C1=C2N=C(C=C(N2N=C1)NCC3=CC=CC=C3)NCCCCCCN
# In short: as §1
# [13] = compound: CC(C)C[C@@H](C=O)NC(=O)[C@H](CC(C)C)NC(=O)[C@H](CC(C)C)NC(=O)OCc1ccccc1
# In short: as §1
# pinometostat = compound: CC(C)N(C[C@H]1O[C@@H](n2cnc3c(N)ncnc32)[C@H](O)[C@@H]1O)[C@H]1C[C@@H](CCc2nc3cc(C(C)(C)C)ccc3[nH]2)C1 [pinometostat]
# In short: as §1
# [14] = compound: CC1=C(C(CC(=O)N1)C2=CC=C(C=C2)C(F)(F)F)C(=O)NC3=C(C=C4C(=C3)C=NN4)F
# In short: as §1
# [15] = compound: CC1=C(C2=C(C=C1)C(=O)C3=CC=CC=C3N2CCCN)C
# In short: as §1
# Chain of UniProt Q16795 (Q16795 whole entry, looked up): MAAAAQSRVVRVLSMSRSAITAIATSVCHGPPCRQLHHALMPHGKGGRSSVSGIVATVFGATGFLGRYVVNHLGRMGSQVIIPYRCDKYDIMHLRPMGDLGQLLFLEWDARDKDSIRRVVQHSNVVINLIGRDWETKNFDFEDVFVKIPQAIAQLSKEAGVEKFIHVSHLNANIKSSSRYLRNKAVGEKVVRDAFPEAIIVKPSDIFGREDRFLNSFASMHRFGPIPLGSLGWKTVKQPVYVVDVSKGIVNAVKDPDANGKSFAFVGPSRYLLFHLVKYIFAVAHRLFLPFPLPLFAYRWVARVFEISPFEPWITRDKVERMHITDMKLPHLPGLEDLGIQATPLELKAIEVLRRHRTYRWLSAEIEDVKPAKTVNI
# Chain of UniProt P51948 (P51948 whole entry, looked up): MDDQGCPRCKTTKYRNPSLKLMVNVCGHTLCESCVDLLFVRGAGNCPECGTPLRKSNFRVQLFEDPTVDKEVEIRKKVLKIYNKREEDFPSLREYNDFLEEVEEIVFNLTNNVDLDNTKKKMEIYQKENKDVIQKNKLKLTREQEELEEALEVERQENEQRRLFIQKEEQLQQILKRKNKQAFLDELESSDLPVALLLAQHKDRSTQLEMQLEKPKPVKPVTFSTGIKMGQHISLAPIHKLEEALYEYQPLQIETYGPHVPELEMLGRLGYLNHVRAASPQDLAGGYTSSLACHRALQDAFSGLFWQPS
# Chain of UniProt Q15102 (Q15102 whole entry, looked up): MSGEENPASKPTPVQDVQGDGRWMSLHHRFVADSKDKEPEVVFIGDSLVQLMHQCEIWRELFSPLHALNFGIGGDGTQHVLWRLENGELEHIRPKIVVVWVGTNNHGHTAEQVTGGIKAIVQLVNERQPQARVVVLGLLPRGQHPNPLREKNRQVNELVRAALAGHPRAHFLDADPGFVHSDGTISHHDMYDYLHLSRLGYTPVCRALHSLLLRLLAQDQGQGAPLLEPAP
# Chain of UniProt Q9BW27 (Q9BW27 whole entry, looked up): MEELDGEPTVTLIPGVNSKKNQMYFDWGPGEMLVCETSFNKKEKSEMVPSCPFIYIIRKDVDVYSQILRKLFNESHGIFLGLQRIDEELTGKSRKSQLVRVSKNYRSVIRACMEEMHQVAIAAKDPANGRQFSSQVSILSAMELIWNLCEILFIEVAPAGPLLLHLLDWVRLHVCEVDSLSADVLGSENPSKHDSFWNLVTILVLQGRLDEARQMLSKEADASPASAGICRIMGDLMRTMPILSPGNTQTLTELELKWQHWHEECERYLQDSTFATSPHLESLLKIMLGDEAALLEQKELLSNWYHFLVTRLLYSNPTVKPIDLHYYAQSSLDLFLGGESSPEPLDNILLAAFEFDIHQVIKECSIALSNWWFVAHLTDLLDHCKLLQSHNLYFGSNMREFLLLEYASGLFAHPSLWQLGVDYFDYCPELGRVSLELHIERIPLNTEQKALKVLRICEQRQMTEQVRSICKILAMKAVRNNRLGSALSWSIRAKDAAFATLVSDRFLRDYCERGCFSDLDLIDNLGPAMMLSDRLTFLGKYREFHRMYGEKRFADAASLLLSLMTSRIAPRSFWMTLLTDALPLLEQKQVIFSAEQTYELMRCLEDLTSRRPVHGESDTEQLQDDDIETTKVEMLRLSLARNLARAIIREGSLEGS
# Chain of UniProt Q9BSU3 (Q9BSU3 whole entry, looked up): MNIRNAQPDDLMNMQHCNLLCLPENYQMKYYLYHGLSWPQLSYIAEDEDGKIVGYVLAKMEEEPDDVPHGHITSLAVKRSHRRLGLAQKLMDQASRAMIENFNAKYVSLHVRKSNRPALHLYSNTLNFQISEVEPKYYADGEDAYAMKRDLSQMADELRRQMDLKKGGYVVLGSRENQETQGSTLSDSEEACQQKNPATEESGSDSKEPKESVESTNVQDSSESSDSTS
# Chain of UniProt Q01804 (Q01804 whole entry, looked up): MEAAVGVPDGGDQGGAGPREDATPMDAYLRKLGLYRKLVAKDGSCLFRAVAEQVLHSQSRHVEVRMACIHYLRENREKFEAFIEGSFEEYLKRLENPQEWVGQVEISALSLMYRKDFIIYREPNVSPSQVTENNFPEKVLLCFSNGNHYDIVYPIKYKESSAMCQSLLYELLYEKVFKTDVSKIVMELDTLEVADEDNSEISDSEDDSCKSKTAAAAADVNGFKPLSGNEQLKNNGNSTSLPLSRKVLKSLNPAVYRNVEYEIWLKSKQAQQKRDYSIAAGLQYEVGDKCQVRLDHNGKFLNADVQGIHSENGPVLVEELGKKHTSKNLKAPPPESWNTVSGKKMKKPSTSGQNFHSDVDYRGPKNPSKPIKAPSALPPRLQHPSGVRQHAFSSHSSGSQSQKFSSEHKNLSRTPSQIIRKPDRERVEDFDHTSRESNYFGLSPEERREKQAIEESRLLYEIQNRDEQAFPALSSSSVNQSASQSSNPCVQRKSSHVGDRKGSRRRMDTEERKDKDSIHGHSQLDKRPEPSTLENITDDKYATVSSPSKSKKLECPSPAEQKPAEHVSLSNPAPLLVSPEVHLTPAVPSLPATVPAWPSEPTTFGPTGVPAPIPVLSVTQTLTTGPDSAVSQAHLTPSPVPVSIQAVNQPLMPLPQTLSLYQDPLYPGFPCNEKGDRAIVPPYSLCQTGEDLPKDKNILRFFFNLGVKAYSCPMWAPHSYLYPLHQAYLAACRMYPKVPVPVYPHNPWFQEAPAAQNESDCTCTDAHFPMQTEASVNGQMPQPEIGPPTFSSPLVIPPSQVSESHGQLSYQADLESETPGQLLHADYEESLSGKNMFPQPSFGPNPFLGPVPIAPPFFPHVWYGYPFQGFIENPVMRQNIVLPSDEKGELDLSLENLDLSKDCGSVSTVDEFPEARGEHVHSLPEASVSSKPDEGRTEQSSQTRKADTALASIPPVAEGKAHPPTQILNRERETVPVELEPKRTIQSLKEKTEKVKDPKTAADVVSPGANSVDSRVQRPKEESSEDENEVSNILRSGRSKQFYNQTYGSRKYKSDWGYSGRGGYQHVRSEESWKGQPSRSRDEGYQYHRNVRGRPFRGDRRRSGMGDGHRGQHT
# Chain of UniProt Q13952 (Q13952 whole entry, looked up): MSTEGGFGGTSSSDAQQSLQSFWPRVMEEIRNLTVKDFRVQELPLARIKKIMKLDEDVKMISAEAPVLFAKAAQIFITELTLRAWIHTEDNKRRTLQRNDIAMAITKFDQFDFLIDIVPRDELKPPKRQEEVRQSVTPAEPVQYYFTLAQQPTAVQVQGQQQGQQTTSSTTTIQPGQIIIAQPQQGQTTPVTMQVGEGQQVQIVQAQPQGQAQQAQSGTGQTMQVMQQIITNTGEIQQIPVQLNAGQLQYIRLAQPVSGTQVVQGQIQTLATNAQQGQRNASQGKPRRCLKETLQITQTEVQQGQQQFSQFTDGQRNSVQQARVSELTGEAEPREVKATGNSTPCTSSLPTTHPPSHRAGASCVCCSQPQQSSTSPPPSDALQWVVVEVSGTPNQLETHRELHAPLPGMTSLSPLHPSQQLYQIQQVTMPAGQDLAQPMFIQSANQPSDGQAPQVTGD
# Chain of UniProt Q9H081 (Q9H081 whole entry, looked up): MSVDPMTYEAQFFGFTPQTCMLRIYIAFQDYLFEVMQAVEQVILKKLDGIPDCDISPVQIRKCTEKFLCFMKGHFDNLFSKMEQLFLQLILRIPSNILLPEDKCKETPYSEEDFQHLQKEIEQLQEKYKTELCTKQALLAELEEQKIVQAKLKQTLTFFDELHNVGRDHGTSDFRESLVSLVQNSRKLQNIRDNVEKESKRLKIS
# Chain of UniProt Q9NRP0 (Q9NRP0 whole entry, looked up): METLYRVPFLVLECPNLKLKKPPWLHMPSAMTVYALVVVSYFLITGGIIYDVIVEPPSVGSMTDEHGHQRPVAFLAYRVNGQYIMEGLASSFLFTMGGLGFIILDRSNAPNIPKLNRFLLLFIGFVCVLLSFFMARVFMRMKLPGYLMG
# Chain of UniProt Q9H3P2 (Q9H3P2 whole entry, looked up): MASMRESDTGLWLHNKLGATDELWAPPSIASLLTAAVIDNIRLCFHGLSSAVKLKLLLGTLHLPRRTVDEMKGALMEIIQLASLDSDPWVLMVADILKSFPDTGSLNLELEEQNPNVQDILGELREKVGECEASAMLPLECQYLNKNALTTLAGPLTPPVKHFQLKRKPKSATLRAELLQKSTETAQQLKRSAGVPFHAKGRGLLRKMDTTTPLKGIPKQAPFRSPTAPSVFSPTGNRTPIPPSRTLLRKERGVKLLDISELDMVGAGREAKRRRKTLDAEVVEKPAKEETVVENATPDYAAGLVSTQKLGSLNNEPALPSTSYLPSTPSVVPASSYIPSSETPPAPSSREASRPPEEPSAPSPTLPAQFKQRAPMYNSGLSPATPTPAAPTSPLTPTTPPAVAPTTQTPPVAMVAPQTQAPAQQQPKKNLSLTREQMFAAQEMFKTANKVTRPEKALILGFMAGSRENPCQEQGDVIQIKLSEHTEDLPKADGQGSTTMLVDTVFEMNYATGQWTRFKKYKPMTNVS
# Chain of UniProt Q6N063 (Q6N063 whole entry, looked up): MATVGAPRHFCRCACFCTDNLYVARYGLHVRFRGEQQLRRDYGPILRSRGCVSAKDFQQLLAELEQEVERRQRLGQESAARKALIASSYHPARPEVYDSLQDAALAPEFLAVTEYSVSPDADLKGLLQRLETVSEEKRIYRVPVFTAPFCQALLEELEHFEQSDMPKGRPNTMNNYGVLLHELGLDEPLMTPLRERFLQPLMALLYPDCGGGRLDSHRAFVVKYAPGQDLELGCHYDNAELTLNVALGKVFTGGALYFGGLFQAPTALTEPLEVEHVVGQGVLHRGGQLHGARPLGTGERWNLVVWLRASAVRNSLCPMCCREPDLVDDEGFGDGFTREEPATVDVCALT
Target,log2 fold change (erlotinib),log2 fold change [1],log2 fold change [2],log2 fold change [3],log2 fold change [4],log2 fold change [5],log2 fold change [6],log2 fold change [7],log2 fold change [8],log2 fold change [9],log2 fold change (IRAK-1-4 Inhibitor I),log2 fold change (ibrutinib),log2 fold change [10],log2 fold change (ralimetinib),log2 fold change [11],log2 fold change [12],log2 fold change [13],log2 fold change (pinometostat),log2 fold change [14],log2 fold change [15]
OSTC (UniProt Q9NRP0),0.021,0.024,0.022,0.017,0.004,-0.001,0.014,0.048,-0.041,0.088,-0.002,-0.013,-0.022,0.004,-0.055,-0.377 (active),-0.046,-0.023,-0.031,0.119
OTUD4 (UniProt Q01804),-0.032,-0.035,-0.137,0.042,-0.033,-0.025,0,0.038,-0.011,0.04,0.007,0.008,-0.029,0.1,0.013,0.035,0.052,0.128,-0.033,0.244
NELFA (UniProt Q9H3P2),0.21,0.231,0.059,-0.061,0.073,0.111,0.048,0,-0.323,-0.028,-0.065,0,-0.357,0.02,-0.286,-0.054,-0.043,-0.02,-0.11,0.252
NUP98 (UniProt P52948),0.063,0.01,-0.085,-0.013,-0.011,0.035,-0.015,-0.217,-0.06,-0.012,-0.021,-0.048,-0.146,0.04,0,-0.071,0.041,0.03,-0.019,0.013
MRPL50 (UniProt Q8N5N7),-0.107,-0.033,0.048,0.004,-0.008,0.066,0.312,0.072,-0.084,-0.073,-0.036,0.052,0.036,0.315,-0.001,-0.014,-0.203,-0.01,0.04,0.16
MRPS17 (UniProt Q9Y2R5),-0.034,-0.019,-0.125,0.142,-0.062,0,0.042,0.088,-0.014,-0.126,-0.192,0.06,-0.029,0.032,-0.054,0.014,0.025,-0.027,-0.049,-0.2
OTULIN (UniProt Q96BN8),-0.023,0.054,0.091,-0.143,0.066,0.06,-0.027,0.039,-0.042,-0.086,0.021,-0.025,-0.003,-0.01,-0.059,-0.362 (active),0.024,0.034,-0.02,0.008
NFYC (UniProt Q13952),0.014,0.004,0.016,-0.006,0.059,0.007,0.007,0.01,-0.034,-0.042,-0.023,-0.042,-0.023,-0.09,-0.046,0.019,-0.061,-0.087,0.046,0.332 (active)
PAFAH1B3 (UniProt Q15102),0.028,0.091,0.029,0.017,0.148,-0.038,0.085,0.061,-0.058,0.032,-0.041,0.008,-0.119,0.009,-0.137,-0.055,-0.078,0.023,0,0.305 (active)
NUP85 (UniProt Q9BW27),0.046,0.08,0.037,0.036,0,0.028,-0.012,-0.066,-0.051,0.008,-0.011,-0.027,-0.058,-0.036,-0.013,-0.048,-0.026,-0.033,0.04,0.015
MNAT1 (UniProt P51948),0.01,0.04,-0.066,0.012,-0.012,0.008,0.002,-0.002,-0.067,-0.01,0.025,0.03,-0.221 (active),-0.044,0.024,0.062,-0.028,0.022,-0.016,-0.027
MIS12 (UniProt Q9H081),0.103,0.083,0.012,0.002,0.107,0.052,-0.063,-0.018,-0.16,-0.016,0.024,0.026,-0.025,-0.004,-0.151,-0.087,0.06,0.006,0.019,-0.035
NDUFA9 (UniProt Q16795),-0.031,0.035,0.059,0.03,0.031,-0.016,0.025,0.047,0.005,0.024,0.003,-0.036,-0.037,-0.011,-0.211,-0.101,0,-0.006,-0.01,0.086
NAA11 (UniProt Q9BSU3),-0.023,-0.012,-0.033,0.06,0.158,-0.207,-0.023,-0.032,-0.108,0.167,0.035,0.049,-0.102,-0.024,-0.042,-0.075,0.072,-0.131,-0.007,0
OGFOD2 (UniProt Q6N063),-0.051,-0.283 (active),-0.047,0.011,0.089,0.14,0.004,0.041,0.023,0.017,0.016,-0.023,-0.102,0.011,-0.031,-0.079,0.002,0.025,-0.001,-0.073
OXSR1 (UniProt O95747),0.042,0.091,-0.024,-0.056,0.106,0.004,0.039,0.054,-0.008,0.007,0.014,-0.022,-0.341 (active),0.045,-0.115,-0.111,-0.05,0.026,0.02,0.106
